Assay [1] concerns the target Calcium and integrin-binding protein 1 (Homo sapiens) (UniProt Q99828). In words: Primary qHTS for Identification of Calcium Integrin Binding Protein 1 (CIB1) Competitor (AID 1508620). Further: top concentration of the series differs between compounds; on the % scale 0 is the no-effect control and ±100 the full control effect. The method, boiled down: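 Fluorescence polarization competition: GST-tagged CIB1 (1 uM final) preincubated with compound 15 min at room temperature, then FITC-labelled alphaIIb peptide (100 nM final) added. After 15 min at room temperature, polarization read at Ex 480/Em 540.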
On the technique in general: In qHTS, concentration-response curves come from the screen itself.

In assay [2] the target is Cytochrome P450 2C9 (Homo sapiens) (UniProt P11712). In words: Cytochrome P450 family 2 subfamily C member 9 (CYP2C9) small molecule antagonists: luciferase biochemical (cell-free) qHTS assay (AID 1645842; active means well fitted curve in the direction sought with a large enough effect in the repeat runs; an effect the other way counts as inactive or inconclusive; further: nearly all actives have a fitted effect of over 55% in size; further: potency means the concentration at half of the fitted maximal effect). In a few lines: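 Luminescence, after 20 min with luciferin detection reagent, reflected CYP2C9 turnover during a 1 h NADPH-driven reaction at 37C. Enzyme-substrate mix contained 0.4% bovine serum albumin and was preincubated with compound 10 min at room temperature.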

Assay [3] can be described thus: Primary qHTS for inhibitors of nuclear receptor binding SET domain protein 2 (NSD2) in an isogenic RCH-ACV NSD2 p.E1099K mutant (9B) (AID 1645876). Further: nearly all actives have a fitted effect of over 70% in size. Further: potency means the concentration at half of the fitted maximal effect. On activity change, negative = viability loss: on the % scale 0 is the no-effect control and ±100 the full control effect.
Assay [4] addresses N-terminal Xaa-Pro-Lys N-methyltransferase 1 (Homo sapiens) (UniProt Q9BV86). As to the kind of experiment: Confirmatory qHTS for Inhibitors of N-terminal methyltransferase 1 (NTMT1): MTaseGlo Assay (AID 1645874). Further: nearly all actives have a fitted effect of over 65% in size. Further: potency means the concentration at half of the fitted maximal effect. In a few lines:
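Luminescent MTase-Glo read-out of SAH. 125 nM NTMT1, 100 uM SAM, 1 uM SPKRIA substrate, 30 min RT reaction after 15 min compound preincubation. Normalized to no-enzyme and DMSO controls; Hill fit.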

SMILES strings stand for the structures. Results filed as inconclusive are left out. Values without a mark were called inactive. Active and inactive are the calls of the source. Unless noted, the call rests on the fitted dose curve; in most records, active means well fitted curve in the direction sought with a large enough effect; inconclusive means small, poorly fitted or top-dose-only effect, or another doubt; inactive means no such curve, though single readings can be large; an effect the other way counts as inactive or inconclusive.

N-terminal Xaa-Pro-Lys N-methyltransferase 1 (Homo sapiens), sequence (Q9BV86 whole entry, looked up): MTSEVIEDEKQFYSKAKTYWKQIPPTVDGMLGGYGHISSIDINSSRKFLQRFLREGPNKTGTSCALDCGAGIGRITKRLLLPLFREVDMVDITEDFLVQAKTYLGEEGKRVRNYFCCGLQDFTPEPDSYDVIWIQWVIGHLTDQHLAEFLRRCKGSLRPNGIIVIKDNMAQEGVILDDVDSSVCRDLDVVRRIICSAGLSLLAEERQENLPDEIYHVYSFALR
Cytochrome P450 2C9 (Homo sapiens), sequence (P11712 whole entry, looked up): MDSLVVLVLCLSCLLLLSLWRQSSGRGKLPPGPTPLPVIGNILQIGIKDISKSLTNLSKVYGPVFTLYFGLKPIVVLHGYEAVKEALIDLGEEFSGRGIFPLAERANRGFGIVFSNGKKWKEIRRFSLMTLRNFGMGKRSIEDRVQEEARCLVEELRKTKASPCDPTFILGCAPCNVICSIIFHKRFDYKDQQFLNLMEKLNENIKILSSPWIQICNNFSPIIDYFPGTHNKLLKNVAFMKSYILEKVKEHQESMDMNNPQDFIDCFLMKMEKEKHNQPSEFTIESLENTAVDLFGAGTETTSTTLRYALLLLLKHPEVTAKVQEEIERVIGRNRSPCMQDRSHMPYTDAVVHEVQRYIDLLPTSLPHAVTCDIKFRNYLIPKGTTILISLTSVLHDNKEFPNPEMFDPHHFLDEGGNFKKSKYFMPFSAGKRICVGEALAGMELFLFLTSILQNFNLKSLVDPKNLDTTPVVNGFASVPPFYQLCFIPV
Calcium and integrin-binding protein 1 (Homo sapiens), sequence (Q99828 whole entry, looked up): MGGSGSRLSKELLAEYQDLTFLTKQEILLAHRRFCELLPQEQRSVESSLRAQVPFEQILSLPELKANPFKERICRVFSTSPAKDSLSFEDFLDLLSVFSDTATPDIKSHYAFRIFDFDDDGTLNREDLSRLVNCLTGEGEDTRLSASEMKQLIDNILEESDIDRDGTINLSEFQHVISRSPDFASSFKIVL

As to `CC1(C)CC(NC(=O)C(=O)Nc2ccc(Br)cc2)CC(C)(C)N1`, the Potency entry in assay [1] and in assay [2] was “inactive” throughout. For the same compound, in assay [3], the Potency was 8.17 µM (active).
Turning to `Cc1cccc2c1NC(=O)C2(c1ccc(O)cc1)c1ccc(O)cc1`, in assay [1], the Potency entry is “inactive”. Moreover, the Potency is 9.52 µM (active) in assay [2] and 3.25 µM (active) in assay [3].
The like results for `CC(C)S(=O)(=O)NC[C@H](C)c1ccc(NC(=O)c2cc(F)cc(F)c2)cc1` were, in that order, “inactive”, 7.56 µM (active) and “inactive”.
The like results for `Cc1nc(Nc2n[nH]c3c2CN(C(=O)NC(CN(C)C)c2ccccc2)C3(C)C)c2sccc2n1` (stereo unspecified) were, in that order, “inactive”, 13.5 µM (active) and 0.0065 µM (active).
Consider `Cc1cc(NC(=O)Nc2ccc(F)c(F)c2)n(-c2ccccc2)n1`, for which the Potency entry in assay [1] and in assay [3] was “inactive” each time. Besides, the Potency in assay [2] is 12 µM (active).
As for `COc1ccc(-c2cnc3ccc(NCc4ccc(S(N)(=O)=O)cc4)nn23)cc1OC`, the Potency entry in assay [1] was “inactive”. The Potency was 6.74 µM (active) in assay [2] and 9.16 µM (active) in assay [3].
In the case of `CNS(=O)(=O)c1ccccc1Nc1nc(Nc2ccc(N3CCN(C)CC3)cc2OC)ncc1Cl`, in assay [1], the Potency result was “inactive”. For the same compound, the Potency in assay [2] is 3.38 µM (active); in assay [3] it was 0.578 µM (active).
Turning to `COc1ccc(C(=O)n2c(C)c(Cc3cccc(O[C@@H](C)C(=O)O)c3)c3cc(OC(F)(F)F)ccc32)cc1`, the Potency result in assay [1] and in assay [3] was “inactive” in each case. Also, the Potency in assay [2] is 19 µM (active).
Turning to `COc1cc(Br)c(Nc2nc(-c3c(C)nc4ncccn34)cs2)c(Br)c1`, in assay [1], the Potency entry was “inactive”. The Potency in assay [2] is 8.49 µM (active); in assay [3], 1.45 µM (active).
Consider `Cn1cc(S(=O)(=O)c2ccc(Cl)cc2)c2cccc(N3CCNCC3)c21`, for which the Potency entry in assay [1] was “inactive”. For the same compound, the Potency was 8.49 µM (active) in assay [2] and 18.3 µM (active) in assay [3].
On to `CC(C)Oc1ccc(C(=O)NC(CNC(=O)CN(C)C)Cc2ccc(-c3cn4cccc(C(C)O)c4n3)cc2)cc1Cl` (stereo unspecified), for which the Potency result in assay [1] is “inactive”. Also, the Potency in assay [2] is 13.5 µM (active); in assay [3] it was 0.163 µM (active).
As to `COc1cccc(C(=O)N2CCN(C(=O)COc3cccc(C)c3)CC2)c1OC`, the Potency result in assay [1] and in assay [3] was “inactive” in each case. Besides, the Potency in assay [2] is 21.3 µM (active).
For `CC1(C)C2CC=C(COC3OC(COC4OCC(O)(CO)C4O)C(O)C(O)C3O)C1C2` (stereo unspecified), the Potency result in assay [1] and in assay [3] was “inactive” each time.
For the compound `COc1ccc(C2=N[C@@H](c3ccc(Cl)cc3)[C@@H](c3ccc(Cl)cc3)N2C(=O)N2CCNC(=O)C2)c(OC(C)C)c1`, the Potency result in assay [1] and in assay [2] was “inactive” each time. Further, the Potency in assay [3] is 3.65 µM (active).
In the case of `Cc1cc2c(c(=O)[nH]1)OC(C(O)CC(C)C)O2` (stereo unspecified), the Potency entry in assay [1], in assay [4] and in assay [3] was “inactive” throughout.
As for `COc1ccc2cc(C(C)C(=O)Oc3ccc(C(N)=S)cc3)ccc2c1` (stereo unspecified), the Potency entry in assay [1] and in assay [3] was “inactive” in each case. For the same compound, the Potency in assay [2] is 21.3 µM (active).
Take `CC(Nc1ncnc2nc[nH]c12)c1cc2cccc(Cl)c2c(=O)n1-c1ccccc1` (stereo unspecified): the Potency result in assay [1] was “inactive”. Besides, the Potency in assay [3] is 0.332 µM (active).
Regarding `COc1cc(O)cc(C)c1C(=O)O[C@H]1[C@@H](OC(C)=O)[C@H](n2ccc(=O)[nH]c2=O)O[C@@H]1CO`, the Potency result in assay [1] and in assay [3] was “inactive” throughout.
As to `Cc1cc2c(F)c(Oc3ncnn4cc(OCC(C)O)c(C)c34)ccc2[nH]1` (stereo unspecified), the Potency result in assay [1] is “inactive”. The Potency in assay [2] was 12 µM (active); in assay [3] it was 4.09 µM (active).
For the compound `NC(=O)c1cccc(-c2cc(OC(=O)NC3CCCCC3)ccc2O)c1`, the Potency result in assay [1] and in assay [4] was “inactive” each time.
Turning to `CC(C)=CC/C=C(\C)[C@H]1CC[C@]2(C)[C@@H]1[C@H](O)C[C@@H]1[C@@]3(C)CC[C@H](O)C(C)(C)[C@@H]3[C@@H](O[C@@H]3O[C@H](CO)[C@@H](O)[C@H](O)[C@H]3O)C[C@]12C`, the Potency result in assay [1] and in assay [3] was “inactive” each time.
`CC1(C)CC[C@]2(C(=O)O[C@@H]3O[C@H](CO)[C@@H](O)[C@H](O)[C@H]3O)CC[C@]3(C)C(=CCC4[C@@]5(C)CC[C@H](O[C@@H]6O[C@H](C(=O)O)[C@@H](O)[C@H](O)[C@H]6O)C(C)(C)C5CC[C@]43C)C2C1` (stereo partly specified): the Potency entry in assay [1] is “inactive”. Besides, in assay [3], the activity change, negative = viability loss was -3.82% [at 9.23 µM].
On to `O=C(O)c1ccccc1NC(=O)N1CCC(c2ccccc2C(F)(F)F)CC1`, for which the Potency entry in assay [1] and in assay [3] was “inactive” in each case. The Potency in assay [2] is 0.849 µM (active).
With `CC(O)/C=C/C1OC(=O)CC1Nc1ccc(C(=O)O)cc1` (stereo unspecified), the Potency result in assay [1] and in assay [3] was “inactive” each time.
With `COc1cccc(-c2cc(NCc3ccc4c(c3)OCO4)nc(N)n2)c1`, in assay [1], the Potency entry was “inactive”. Moreover, the Potency in assay [2] is 2.68 µM (active); in assay [3] it was 0.205 µM (active).
For the compound `CC(=O)N1CCN(Cc2ccc([C@H](C)Nc3nccc(N4C(=O)OC[C@@H]4C(C)C)n3)cc2)CC1`, the Potency result in assay [1] and in assay [3] was “inactive” in each case. Besides, the Potency in assay [2] is 23.9 µM (active).
`CCC1=CC2CN(C1)Cc1c([nH]c3ccccc13)[C@@](C(=O)OC)(c1cc3c(cc1OC)N(C)[C@H]1[C@@](O)(C(=O)OC)[C@H](OC(C)=O)[C@]4(CC)C=CCN5CC[C@]31[C@@H]54)C2` (stereo partly specified): the Potency entry in assay [1] is “inactive”. The Potency in assay [3] is 0.0796 µM (active).
Turning to `COC(=O)C1=COC(O[C@@H]2O[C@H](CO)[C@@H](O)[C@H](O)[C@H]2O)[C@H]2[C@@H]1[C@H](OC(=O)CCc1ccc(O)cc1)C[C@]2(C)O` (stereo partly specified), the Potency result in assay [1] and in assay [3] was “inactive” throughout.
For the compound `O=C(Nc1ccc(S(=O)(=O)Nc2ccccc2Cl)c(Cl)c1)c1ccccn1`, the Potency entry in assay [1] and in assay [3] was “inactive” throughout. Moreover, the Potency in assay [2] is 0.674 µM (active).
`COc1ccc(CNC(=O)c2cc(-c3cncc(C)c3)ncc2-c2nccs2)nc1OC`: the Potency entry in assay [1] and in assay [3] was “inactive” throughout. The Potency in assay [2] is 4.25 µM (active).
For the compound `CC(Oc1cc(-n2cnc3ccc(CN4CCN(C)CC4)cc32)sc1C(N)=O)c1ccccc1C(F)(F)F` (stereo unspecified), the Potency result in assay [1] was “inactive”. In addition, the Potency in assay [4] is 21.4 µM (active); in assay [3], 0.578 µM (active).
For `CC(C)=CCC/C(C)=C/CO[C@@H]1O[C@H](CO)[C@@H](OC(=O)/C=C/c2ccc(O)cc2)[C@H](O[C@@H]2O[C@@H](C)[C@H](O)[C@@H](O)[C@H]2O)[C@H]1O`, the Potency entry in assay [1] and in assay [3] was “inactive” each time.

(Values after PubChem BioAssay (NCATS).)
